The nature of assay [1]: compounds altering circadian rhythm period length – cell-based, LOPAC library, luminescence reporter (AID 2774; call rule not given here;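 also: values are relative to mean of DMSO wells on each plate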). Particulars: circadian reporter cells, at 7 µM, actives lie on both sides.
Assay [2] deals with Hepatitis C virus NS3 helicase. Put plainly: blockers of NS3h binding to ssDNA – biochemical, fluorescence polarization, LOPAC1280 library, primary screen (AID 687035; in the data active = inhibition above about 37%). Particulars: Purified HCV NS3 helicase, Cy5-dT15 ssDNA binding fluorescence polarization; stronger effect = higher value; concentration not given here.
Assay [3] in a line: compounds altering Cy5-DNA-NS3h complex signal – biochemical, LOPAC1280, artefact control for HCV NS3 helicase inhibitor project (AID 687037; call rule not given here). Conditions: Cy5-DNA-NS3h complex fluorescence interference counterscreen. (Counterscreens check selectivity or assay interference.)
For assay [4], the system named is Aerobactin synthetase IucA (Klebsiella pneumoniae). Description: inhibition of K. pneumoniae IucA enzyme – biochemical, Tocris library, absorbance (AID 1345561; call rule not given here;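 also: 100% = enzyme without compound and 0% = no enzyme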). Particulars: purified IucA enzyme assay, absorbance (OD) read-out; stronger effect = lower value;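 tested at 8 µM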.
Assay [5] is described as follows: viability loss in pontine glioma line – cell-based, SU-DIPG-XIII, MIPE4.0, CellTiter-Glo, qHTS, dose response (AID 1347061; cut-off not given, nearly all actives have AC50 up to about 37 µM;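 also: cells exposed to compound for 48 hours before readout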). Particulars: CellTiter-Glo ATP luminescence. In general terms: In ATP-based viability assays light output follows the ATP content of the culture.
Assay [6] can be described thus: viability loss in pontine glioma line – cell-based, JHH-DIPG-1, MIPE4.0, CellTiter-Glo, qHTS, dose response (AID 1347062; cut-off not given, nearly all actives have AC50 up to about 27 µM;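 as to AC50: cells exposed to compound for two days before readout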). Particulars: JHH-DIPG-1 viability, CellTiter-Glo ATP luminescence.
Assay [7] in a line: viability loss in pontine glioma line – cell-based, SU-DIPG-IV, MIPE4.0, CellTiter-Glo, qHTS, dose response (AID 1347063; cut-off not given, nearly all actives have AC50 up to about 30 µM;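 also: compound exposure lasted 48 hours before the viability readout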). Conditions: CellTiter-Glo ATP luminescence.
Assay [8] is described as follows: blockers of cellular phospholipid synthesis – cell-based, LOPAC library, screen 4, primary screen (AID 1347384; call rule not given here). Particulars: animal cells, phospholipid biosynthesis inhibition screen; at 10 µM.
The target of assay [9] is ATP-dependent translocase ABCB1 (Homo sapiens) (UniProt P08183). Put plainly: P-glycoprotein substrate transport blockade – cell-based (AID 377; in the data active = fluorescence slope change above about 50%). Particulars: MDR1-expressing cells, fluorescent substrate accumulation slope; stronger effect = higher value; concentration not given here.
Chain of ATP-dependent translocase ABCB1 (Homo sapiens) (P08183 whole entry, looked up): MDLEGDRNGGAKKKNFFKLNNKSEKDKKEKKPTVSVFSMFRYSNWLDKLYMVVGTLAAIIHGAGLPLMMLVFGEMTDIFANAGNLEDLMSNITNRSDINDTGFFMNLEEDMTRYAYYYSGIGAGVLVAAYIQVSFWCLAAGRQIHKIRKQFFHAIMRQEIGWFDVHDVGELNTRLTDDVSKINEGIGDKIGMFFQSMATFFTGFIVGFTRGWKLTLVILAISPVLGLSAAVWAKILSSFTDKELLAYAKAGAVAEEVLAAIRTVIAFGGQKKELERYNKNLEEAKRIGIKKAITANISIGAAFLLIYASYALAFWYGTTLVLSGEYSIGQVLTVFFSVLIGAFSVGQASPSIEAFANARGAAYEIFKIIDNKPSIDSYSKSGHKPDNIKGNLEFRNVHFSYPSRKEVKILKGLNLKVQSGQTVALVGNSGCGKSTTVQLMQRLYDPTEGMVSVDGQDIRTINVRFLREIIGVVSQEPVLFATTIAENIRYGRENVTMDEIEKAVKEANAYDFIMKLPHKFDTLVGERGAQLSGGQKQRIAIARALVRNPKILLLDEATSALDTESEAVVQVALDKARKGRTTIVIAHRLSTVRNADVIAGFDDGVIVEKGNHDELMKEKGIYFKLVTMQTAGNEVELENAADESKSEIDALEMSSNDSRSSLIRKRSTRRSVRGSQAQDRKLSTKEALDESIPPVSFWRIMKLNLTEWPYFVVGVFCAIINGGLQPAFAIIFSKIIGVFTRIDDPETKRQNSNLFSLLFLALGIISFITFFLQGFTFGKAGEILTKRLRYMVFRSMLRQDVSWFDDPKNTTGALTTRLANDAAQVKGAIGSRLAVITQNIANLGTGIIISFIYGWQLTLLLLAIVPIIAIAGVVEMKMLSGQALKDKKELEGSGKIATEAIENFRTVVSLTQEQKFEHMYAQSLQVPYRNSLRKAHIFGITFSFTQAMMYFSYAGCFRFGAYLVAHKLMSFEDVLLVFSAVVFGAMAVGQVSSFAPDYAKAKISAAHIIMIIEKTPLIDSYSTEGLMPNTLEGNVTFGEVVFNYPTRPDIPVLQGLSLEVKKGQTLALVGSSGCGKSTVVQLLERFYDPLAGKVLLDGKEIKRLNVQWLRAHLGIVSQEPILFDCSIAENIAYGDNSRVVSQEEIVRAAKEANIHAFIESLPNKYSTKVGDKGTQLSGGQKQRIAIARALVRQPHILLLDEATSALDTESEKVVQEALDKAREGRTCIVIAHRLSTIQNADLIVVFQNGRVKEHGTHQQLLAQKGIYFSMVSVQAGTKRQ
Assay [10] can be described thus: viability loss in pontine glioma line – cell-based, SU-DIPG-XIII, MIPE5.0, CellTiter-Glo, qHTS, dose response (AID 1347064; cut-off not given, nearly all actives have AC50 up to about 23 µM;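 as to AC50: cells exposed to compound for 48 hours before the viability read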). Conditions: CellTiter-Glo ATP luminescence.
Assay [11] is described as follows: viability loss in pontine glioma line – cell-based, SU-DIPG-XXV, MIPE5.0, CellTiter-Glo, qHTS, dose response (AID 1347065; cut-off not given, nearly all actives have AC50 up to about 26 µM;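 also: cells exposed to compound for 48 hours before ATP readout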). Conditions: CellTiter-Glo ATP luminescence.
A short description of assay [12]: growth inhibition of DIPG cells – cell-based, MIPE4.0 library, CellTiter-Glo luminescence, qHTS (AID 1347066; cut-off not given, nearly all actives have AC50 up to about 30 µM;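 also: cells exposed to compound for 48 hours before readout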). Particulars: SU-DIPG-VI viability, CellTiter-Glo ATP luminescence.
The nature of assay [13]: growth inhibition of DIPG cells – cell-based, MIPE5.0 library, qHTS (AID 1347068; cut-off not given, nearly all actives have IC50 up to about 30 µM). Conditions: SU-DIPG-XXV viability. (qHTS replaces the single test concentration by a dilution series.)
Assay [14] is described as follows: GFP-Q80 aggregate reduction, neuronal-like cells, cell-based, NGF-treated PC12, GFPQ80 (AID 1614).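 Also: lower means fewer inclusions and 0 means no inclusions at all.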 Particulars: PC12 NGF-treated GFP-polyQ80 inclusion reduction.
The nature of assay [15]: viability loss in pontine glioma line – cell-based, SU-DIPG-XVII, MIPE5.0, CellTiter-Glo, qHTS, dose response (AID 1347060; cut-off not given, nearly all actives have AC50 up to about 26 µM;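 as to AC50: cells exposed to compound for 48 hours before viability readout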). Particulars: CellTiter-Glo ATP luminescence.
A short description of assay [16]: JHH-DIPG-1 glioma cell viability, MIPE5.0 library, CellTiter-Glo luminescence, qHTS (AID 1347067; cut-off not given, nearly all actives have AC50 up to about 26 µM;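 also: cells exposed to compound for 48 hours before readout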). Particulars: JHH-DIPG-1 glioma viability, CellTiter-Glo ATP luminescence.
The nature of assay [17]: drug combination growth inhibition, ovarian cancer – cell-based, oncology-focused library, rucaparib conditional, profiling panel (AID 1508598). Conditions: patient-derived ovarian cancer cells, CellTiter-Glo viability, 144 h, stronger effect = lower value.

Results filed as inconclusive are left out. Calls of active or inactive are those of the source.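 The calls were made as follows, unless noted: active = normalized viability below 100% at a tested concentration; inactive = the rest.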

The inhibition is the drop in the measured response relative to a control, in per cent. What is called remaining activity is the signal under treatment as a percentage of the control signal. Usually AC50 stands for the concentration at which the activity in the assay is half-maximal. Regarding `CCOC(=O)N1CCC(=C2c3ccc(Cl)cc3CCc3cccnc32)CC1`, the period change in assay [1] is -0.1 h (inactive). In addition, the inhibition in [2] is 0% (inactive). Moreover, in assay [3], the fluorescence ratio (interference) was 1 (inactive). In addition, in [4], the remaining activity is 99.4% (inactive). The result in assay [5], in assay [6] and in assay [8] was inactive. In [7], the AC50 was 18700 nM (active).

Turning to `CC(=O)OCC(=O)[C@@]12OC(C)(C)O[C@@H]1C[C@H]1[C@@H]3C[C@H](F)C4=CC(=O)C=C[C@]4(C)[C@@]3(F)[C@@H](O)C[C@@]12C`, the fluorescence slope change in [9] was 14.5% (inactive). The compound was called inactive in assay [5], in assay [6], in [10], in [11], in [12] and in assay [13].

In the case of `CCOC(=O)C1=C(COCCN)NC(C)=C(C(=O)OC)C1c1ccccc1Cl` (centres undefined), the remaining activity in assay [4] was 107% (inactive).

In [14], `O=C(c1ccccc1)c1ccc2n1CCC2C(=O)O` (centres undefined) returned an inclusion score of 2. For the same compound, the period change in [1] is -0.025 h (inactive). In assay [2], the inhibition was -3% (inactive). Besides, the fluorescence ratio (interference) in assay [3] was 1 (inactive). Moreover, the call in assay [15], in assay [6], in [7], in assay [10], in assay [11] and in [12] was inactive. In addition, the result in assay [16], in assay [13] and in assay [8] was inactive. In assay [5], the AC50 is 8330 nM (active).

Turning to `CN1CCN(CCCN2c3ccccc3Sc3ccc(C(F)(F)F)cc32)CC1`, the fluorescence slope change in assay [9] was 134% (active). In addition, the period change in [1] is 0.025 h (inactive). Also, the inhibition in [2] was -6% (inactive). In addition, in assay [3], the fluorescence ratio (interference) was 0.9 (inactive). Moreover, the results for the AC50 in [5], in [11] and in [16] were 18700 nM (active), 18600 nM (active) and 23500 nM (active), respectively. For the same compound, the compound was called inactive in assay [6], in assay [12] and in assay [8].

`CCCN1C[C@H](CSC)C[C@@H]2c3cccc4[nH]cc(c34)C[C@H]21`: the fluorescence slope change in [9] is 72.8% (active). This compound had an inclusion score in assay [14] of 2. In addition, the period change in [1] was 0.02 h (inactive). Further, the inhibition in [2] was -6% (inactive). In addition, in [3], the fluorescence ratio (interference) was 1 (inactive). In addition, in assay [8], the compound was classed as inactive.

The compound `Cc1c(OCC(F)(F)F)ccnc1CS(=O)c1nc2ccccc2[nH]1` (centres undefined) registered an inclusion score in assay [14] of 2. The period change in assay [1] was -0.035 h (inactive). In [2], the inhibition was -2% (inactive). The fluorescence ratio (interference) in assay [3] was 1 (inactive). In addition, the remaining activity in assay [4] is 87.5% (inactive). Further, the compound was classed as inactive in assay [15], in assay [7], in [10], in [11], in [12] and in assay [13]. Further, in assay [8], the call was inactive.

The viability is a read-out of living cells in per cent, often relative to untreated cells. As to `CCN(CC)C(=S)SSC(=S)N(CC)CC`, in assay [9], the fluorescence slope change is 81.8% (active). In addition, the period change in [1] was -0.07 h (inactive). Further, the inhibition in [2] is -3% (inactive). Moreover, the fluorescence ratio (interference) in assay [3] is 1 (inactive). Besides, the AC50 in assay [15] is 934 nM (active); in assay [5] it was 10.5 nM (active); in assay [6], 9.35 nM (active); in assay [7] it was 20.9 nM (active); in assay [10] it was 934 nM (active); in assay [11], 833 nM (active). The AC50 is 3.72 nM (active) in assay [12] and 934 nM (active) in [16]. Besides, the result in assay [13] and in [8] was inactive. The viability in [17] (at 0.000305 µM, OCI-C5x cells, with rucaparib 10 µM, 100% = cells with rucaparib alone) is 117% (inactive); in assay [17] (at 0.000305 µM, OCI-C5x cells, without rucaparib) it was 126% (inactive); in assay [17] (at 0.000305 µM, OCI-P5x cells, with rucaparib 20 µM, 100% = cells with rucaparib alone) it was 78.8% (active); in [17] (at 0.000305 µM, OCI-P5x cells, without rucaparib), 89.7% (active); in [17] (at 0.00122 µM, OCI-C5x cells, with rucaparib 10 µM, 100% = cells with rucaparib alone) it was 122% (inactive); in assay [17] (at 0.00122 µM, OCI-C5x cells, without rucaparib), 146% (inactive). In addition, the viability in assay [17] (at 0.00122 µM, OCI-P5x cells, with rucaparib 20 µM, 100% = cells with rucaparib alone) was 76.6% (active); in assay [17] (at 0.00122 µM, OCI-P5x cells, without rucaparib) it was 90.8% (active); in assay [17] (at 0.00488 µM, OCI-C5x cells, with rucaparib 10 µM, 100% = cells with rucaparib alone), 117% (inactive); in assay [17] (at 0.00488 µM, OCI-C5x cells, without rucaparib), 130% (inactive); in [17] (at 0.00488 µM, OCI-P5x cells, with rucaparib 20 µM, 100% = cells with rucaparib alone) it was 75.9% (active); in [17] (at 0.00488 µM, OCI-P5x cells, without rucaparib), 86.5% (active). For the same compound, the viability in assay [17] (at 0.0195 µM, OCI-C5x cells, with rucaparib 10 µM, 100% = cells with rucaparib alone) was 128% (inactive); in assay [17] (at 0.0195 µM, OCI-C5x cells, without rucaparib), 126% (inactive); in assay [17] (at 0.0195 µM, OCI-P5x cells, with rucaparib 20 µM, 100% = cells with rucaparib alone), 74.6% (active); in assay [17] (at 0.0195 µM, OCI-P5x cells, without rucaparib) it was 78.5% (active); in [17] (at 0.0781 µM, OCI-C5x cells, with rucaparib 10 µM, 100% = cells with rucaparib alone) it was 120% (inactive); in [17] (at 0.0781 µM, OCI-C5x cells, without rucaparib), 120% (inactive). Besides, the viability is 104% (inactive) in assay [17] (at 0.0781 µM, OCI-P5x cells, with rucaparib 20 µM, 100% = cells with rucaparib alone); 131% (inactive) in assay [17] (at 0.0781 µM, OCI-P5x cells, without rucaparib); 135% (inactive) in assay [17] (at 0.313 µM, OCI-C5x cells, with rucaparib 10 µM, 100% = cells with rucaparib alone); 136% (inactive) in assay [17] (at 0.313 µM, OCI-C5x cells, without rucaparib); 102% (inactive) in [17] (at 0.313 µM, OCI-P5x cells, with rucaparib 20 µM, 100% = cells with rucaparib alone); 129% (inactive) in [17] (at 0.313 µM, OCI-P5x cells, without rucaparib). Also, the viability in assay [17] (at 1.25 µM, OCI-C5x cells, with rucaparib 10 µM, 100% = cells with rucaparib alone) is 121% (inactive); in [17] (at 1.25 µM, OCI-C5x cells, without rucaparib), 135% (inactive); in [17] (at 1.25 µM, OCI-P5x cells, with rucaparib 20 µM, 100% = cells with rucaparib alone) it was 103% (inactive); in assay [17] (at 1.25 µM, OCI-P5x cells, without rucaparib), 116% (inactive); in [17] (at 5 µM, OCI-C5x cells, with rucaparib 10 µM, 100% = cells with rucaparib alone), 113% (inactive); in assay [17] (at 5 µM, OCI-C5x cells, without rucaparib) it was 129% (inactive). In addition, the viability is 110% (inactive) in assay [17] (at 5 µM, OCI-P5x cells, with rucaparib 20 µM, 100% = cells with rucaparib alone) and 120% (inactive) in [17] (at 5 µM, OCI-P5x cells, without rucaparib).

`C[C@@H]1C[C@H]2[C@@H]3CCC4=CC(=O)C=C[C@]4(C)[C@@]3(F)[C@@H](O)C[C@]2(C)[C@@]1(O)C(=O)CO`: the call in assay [15], in assay [10], in [11], in [16] and in assay [13] was inactive.

Regarding `CC(=O)OCC(=O)[C@@]1(O)CC[C@H]2[C@@H]3CCC4=CC(=O)CC[C@]4(C)[C@H]3C(=O)C[C@@]21C`, the period change in assay [1] is -0.03 h (inactive). Moreover, the inhibition in assay [2] is -3% (inactive). The fluorescence ratio (interference) in [3] is 0.9 (inactive). Besides, the result in assay [5], in [6], in assay [7], in assay [11], in [12] and in assay [16] was inactive. Besides, the result in assay [13] and in assay [8] was inactive.

With `CC1(C)O[C@@H]2C[C@H]3[C@@H]4CCC5=CC(=O)C=C[C@]5(C)[C@@]4(F)[C@@H](O)C[C@]3(C)[C@]2(C(=O)CO)O1`, the call in [15], in assay [5], in assay [7], in assay [10], in [11] and in [12] was inactive. Also, the outcome in assay [16] and in [13] was inactive.

For `CCC(=O)O[C@]1(C(=O)CCl)[C@@H](C)C[C@H]2[C@@H]3CCC4=CC(=O)C=C[C@]4(C)[C@@]3(F)[C@@H](O)C[C@@]21C`, the outcome in [15], in [5], in assay [6], in [10], in assay [12] and in assay [16] was inactive.

Values taken from PubChem BioAssay.
